Methyltransferases: Primary Screen for Target Class Profiling of Small Molecule Inhibitors of Methyltransferases; purified enzyme, MTase-Glo SAH luminescence; active compounds read low; calls only at 40 µM; actives 3.9% (n = 25,000); call rule not given here
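Each enzyme was assayed with SAM and its substrate. SAH formation detected by MTase-Glo luminescence; single-point 40 uM screen[…].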
Calls only; – = inactive; + = active, no number; ! = not active in a repeat. This excerpt belongs to a sample that is enriched for hits.

SMILES	Methyltransferases
Nc1nc(Nc2ccc3c(c2)CCC(N2CCCC2)CC3)nn1-c1cc2c(nn1)-c1ccccc1CCC2 (stereo not drawn)	+
CCN1C(=O)c2cc(-c3ccc(OC)cc3)nn2CC1(C)C(=O)NCc1ccccc1OC (stereo not drawn)	–
CC1(C)[C@@H](O)CC[C@]2(C)[C@H]3CC=C4[C@@H]5C[C@](C)(C(=O)O)CC[C@]5(C)CC[C@@]4(C)[C@]3(C)CC[C@@H]12	+
N#Cc1ccc(-c2cnc3[nH]cc(NC(=O)c4cccnc4)c3c2)cc1	+
Cc1ccc(N2C(=O)c3cc4sccc4n3CC2(C)C(=O)NC2CCCCCC2)cc1 (stereo not drawn)	–
CC(C)[C@H](C(=O)Nc1ccc(C(=O)NO)cc1)c1ccccc1	+
Cc1cc2[nH]c(=O)[nH]c2cc1S(=O)(=O)N1CCCCC1	–
CC1CCCCN1CCNC(=O)CCCc1nnc2n3nc(-c4ccccc4)nc3c3ccccc3n12 (stereo not drawn)	–
COc1ccc2cc3n(c2c1)CC(C)(C(=O)NC1CCCCC1)N(Cc1ccccc1)C3=O (stereo not drawn)	–
CN1CCN(CCCNC(=O)CCc2nnc3n(Cc4ccccc4Cl)c(=O)c4ccccc4n23)CC1	–
CCNc1ncnc2sc3c(c12)CCN(Cc1ccncc1)C3	–
CN(C)C[C@H]1C[C@@H](CO)CN(C(=O)c2csc(Cc3ccccc3)n2)C1	–
COc1ccc(-c2nc(N3CCOCC3)cc3c2CN(Cc2ccccc2)C3=O)cn1	–
COc1cccc(N2C(=O)CSc3c(c4ccccc4n3C)C2C(=O)NCCCOC(C)C)c1 (stereo not drawn)	–
CC1(C(=O)NC2CCCCC2)Cn2c(cc3ccccc32)C(=O)N1Cc1cccc(Br)c1 (stereo not drawn)	–
CCCn1c(=O)c2ccc(Cl)cc2n2c(=O)n(CC(=O)c3ccc(C)cc3)nc12	–
CCc1cc2c(cc3n2CC(C)(C(=O)NC2CCCCCC2)N(c2ccc(C)c(C)c2)C3=O)s1 (stereo not drawn)	–
NC[C@@](O)(c1ccc(Cl)cc1)c1ccc(-c2cn[nH]c2)cc1	+
Cc1ccc(Cl)cc1NC(=O)Cn1nc2n(CCCOC(C)C)c(=O)c3ccccc3n2c1=O	–
CC1(C(=O)NC2CCCCC2)Cn2nc(-c3ccco3)cc2C(=O)N1CCc1ccccc1 (stereo not drawn)	–
Cc1ccc(CNC(=O)C2(C)Cn3nc(C(=O)NC4CCCC4)cc3C(=O)N2C)cc1 (stereo not drawn)	–
COc1ccc(CCN(C)CCCOc2nsc(-c3ccccc3)n2)cc1OC	+
C=CC(=O)N1CCN(C(=O)CNc2cc(-c3ccccc3Cl)c(Cl)cc2OC)CC1	–
Nc1ncnc2c1ncn2[C@@H]1O[C@H](COP(=O)(O)CP(=O)(O)OP(=O)(O)O)[C@@H](O)[C@H]1O	–
COC(=O)C1=COC(O[C@@H]2O[C@H](CO)[C@@H](O)[C@H](O)[C@H]2O)C2C(C)C(=O)CC12 (stereo partly drawn)	–
SMILES	Methyltransferases
COc1ccc2cc3n(c2c1)CC(C)(C(=O)NC1CCCCCC1)N(CCCN1CC(C)CC(C)C1)C3=O (stereo not drawn)	–
COc1ccccc1CN1C(=O)c2cc(-c3ccco3)nn2CC1(C)C(=O)NC1CCCCC1 (stereo not drawn)	–
Cc1ccc(N2C(=O)c3cc(-c4cccs4)nn3CC2(C)C(=O)NC2CCCCC2)c(C)c1 (stereo not drawn)	–
COc1cc(Nc2nc(SCC(=O)NCCC(C)C)nc3ccccc23)cc(OC)c1	–
COC(=O)C1=CO[C@@H](O[C@@H]2O[C@H](CO)[C@@H](O)[C@H](O)[C@H]2O)[C@H]2[C@@H]1CC(OC)O[C@@H]2C (stereo partly drawn)	+
O=C(/C=C/c1ccccc1)OCC1=CC[C@@H]2C(C(=O)O)=CO[C@@H](O[C@@H]3O[C@H](CO)[C@@H](O)[C@H](O)[C@H]3O)[C@H]12	–
O=C(NC1CCN(Cc2ccccc2)CC1)C1CCCN(c2cnc3nccnc3c2)C1 (stereo not drawn)	–
CCCn1c(=O)c2ccc(Cl)cc2n2c(=O)n(CC(=O)Nc3ccc(F)cc3)nc12	–
CCc1csc(CNc2cc(C3CC(O)C3)nc(N)n2)n1 (stereo not drawn)	–
CN1CCN(CCCN2c3ccccc3Sc3ccc(Cl)cc32)CC1	–
Cn1c(=O)c2ccc(C(=O)NC3CCCCC3)cc2n2c(=O)n(Cc3ccc(N4CCCC4=O)cc3)nc12	–
CN1CCN(CCN2C(=O)c3ccc(-c4ccco4)n3CC2(C)C(=O)NC2CCCCC2)CC1 (stereo not drawn)	–
CCOC(=O)c1cc2n(n1)CC(C)(C(=O)NC1CCCCCC1)N(Cc1ccccc1OCC)C2=O (stereo not drawn)	–
CCC1c2ccc(C)n2CCN1C(=O)Nc1cc(Cl)ccc1C (stereo not drawn)	–
COc1cc(N2CCOCC2)ccc1Nc1ncc(F)c(Nc2ccccc2NS(C)(=O)=O)n1	+
CCOC(=O)Cc1c(-c2ccccc2)c2cc(C)ccc2[nH]c1=O	–
O=C1c2ccccc2C(=O)c2cc(S(=O)(=O)NCCO)ccc21	–

Assay outcomes: PubChem, National Center for Advancing Translational Sciences (NCATS)
